# Measured values: ChEMBL document CHEMBL3988442, “University of Dundee, Small-Polar-MMV Screening Library” (2021)
# In all, about 48,000 compounds went through this assay and about 13,000 (27%) showed an effect of 50% or more. This is one part of the list.
# System: Wolbachia pipientis
# Experiment: Anti-Wolbachia Cell-Based Screen
# Type: functional
# Set-up: scale not given: in the data most compounds retested in dose-response had high values
# Settings: 5 µM
row,SMILES,Percent Effect
1,COCc1cccc(C(=O)N2CCCCC2c2nccs2)c1 (stereo not given),13.03%
2,Cn1cnc(S(=O)(=O)N2CC3(CCN(c4ccccc4)C3)C2)c1.O=C(O)C(F)(F)F,94.4%
3,Cc1cc(N(C)CCN(C)C)n2nc(C)cc2n1,-8.762%
4,Cc1ccc(CN2C[C@H]3CN(CC4CCN(C)CC4)C(=O)[C@H]3C2)s1,-10.19%
5,COc1ccc(C(C)N(C)Cc2c(C3CC3)[nH]c3ncccc23)cc1.Cl (stereo not given),91.7%
6,CCN(C)CC(=O)N1CCc2nc(NC)nc(C(=O)N3CCCC3)c2C1,92.7%
7,CCNC(=O)N1CCC(=Cc2ccccc2)CC1,6.266%
8,Cc1noc(C)c1CN1C[C@@H]2CC[C@H](C1)N(Cc1cc(F)cc(F)c1)C2,3.369%
9,O=C(CSCC1CC1)N1C[C@@H]2CC[C@H](C1)N(Cc1ccccn1)C2=O,4.164%
10,NC(=O)c1cccc(CCNC(=O)N2Cc3ccccc3C2)c1,2.881%
11,Cc1nsc(N2CCCN(c3ccc(C#N)cn3)CC2)n1,7.107%
12,CC1(C)CC(N(Cc2ccncc2)Cc2cccnc2)CC(C)(C)N1.O=C(O)CC(O)(CC(=O)O)C(=O)O,106.8%
13,COCCN(C)CCN1CC2(CCN(C3CCNCC3)CC2)OC1=O,0.09435%
14,CN1[C@H]2CC[C@@H]1CN(C(=O)c1nnc3n1CCCCC3)CC2,-0.7264%
15,Cc1ncccc1CNCC1COC2(CCCCC2)O1 (stereo not given),-0.2961%
16,CS(=O)(=O)N1CC2(CCN(c3nccs3)CC2)c2ccccc21,6.686%
17,CCOC(=O)CC1(Nc2nc(C)nc3c2cnn3C)CCCCC1,107.9%
18,Fc1cccc(N2CCc3ncnc(N4CCOCC4)c3CC2)c1,24.23%
19,Cn1nnc2cc(C(=O)N3CCCC3Cc3ccccc3)ccc21 (stereo not given),-4.659%
20,Cc1ncc(CN(C)c2nc3c(cnn3C(C)(C)C)c(=O)[nH]2)s1,5.937%

row,SMILES,Percent Effect
1,Cc1ccccc1CC(C)(C)NC(=O)c1cccc(OCC(N)=O)c1,-9.051%
2,Cc1ccc(C)c(S(=O)(=O)CCNC2CCc3ncnn3C2)c1 (stereo not given),114%
3,Cc1cc(C)nc(Nc2nccnc2C2CCCN(CCO)C2)n1 (stereo not given),115.9%
4,CCN(Cc1ccoc1)C(=O)NC1CCN(CC=C(C)C)CC1,-3.465%
5,O=C(NCCNc1ncccn1)c1cnc(-c2ccccc2)nc1,9.369%
6,COCC1c2nnn(CC3CC3)c2CCN1C(=O)CS(C)(=O)=O (stereo not given),-0.612%
7,Cc1cnn(CC2CCCN2C(=O)c2cccc(CC#N)c2)c1 (stereo not given),-7.7%
8,Nc1cc2c(nn1)CCN(C(=O)c1ccc(-c3ccco3)[nH]c1=O)C2,1.419%
9,COc1cc(Br)c(CNc2ccn(CCC(N)=O)n2)cc1OC,-66.5%
10,CN(C)Cc1nnc(C2CCN(C(=O)CCc3cccs3)CC2)n1C,-18.7%
11,O=C(CN1CCN(CCO)CC1)NC(C1CC1)C1CC1,-6.092%
12,CC(=O)N(C)CC(=O)NC1(c2ccc(Br)cc2)CC1,-3.81%
13,CC(=O)N(Cc1c(F)cccc1F)C1CCCC1,-1.576%
14,C[C@@H]1CN(C(=O)CCc2cnn(C)c2)CC[C@@]1(O)C1CCOCC1,-4.294%
15,O=C(N[C@@H]1CCNC[C@H]1O)c1ccc(O)c(Cl)c1,22.9%
16,CN(C)C(=O)c1ccc2c(c1)N(C)C(CC(=O)NCCOCCO)CO2 (stereo not given),24%
17,CCn1ccnc1CN1C[C@@H](NC(=O)C2CC2)[C@H](c2ccc(C)cc2)C1,-6.865%
18,Fc1cnc(N2CCn3c(CN4CCCC4)nnc3C2)nc1.O=C(O)C(F)(F)F,-4.314%
19,O=C(NCCc1cccnc1)N1CCCC1c1ccsc1 (stereo not given),4.878%
20,O=C(NCC1CC1)c1cc(Br)cnc1N1CCCCC1,74.44%

row,SMILES,Percent Effect
1,O=C1CC2(CCCCN2C(=O)c2cccs2)CN1CC1CC1 (stereo not given),78.16%
2,CN(C)C(=O)c1nc(-c2ccc(S(C)(=O)=O)cc2)c2ccccn12,94.54%
3,CS(=O)(=O)NC[C@H]1Cn2c(-c3ccc4c(c3)OCCO4)cnc2CO1,-15.67%
4,c1ccc(OCc2noc(CN3CCN(C4CCCC4)CC3)n2)cc1,4.136%
5,Nc1nccc(N2C[C@@H](CN3CCCCC3)[C@@H](CO)C2)n1,106.5%
6,Cc1[nH]ccc1C(=O)NC1CCC(N2C(=O)CCC2=O)CC1 (stereo not given),-10.09%
7,CCc1nc(C)sc1CN1CC[C@@](O)(CCOC)[C@H](C)C1,97.23%
8,CCOc1ccc(CN2CCN(C(=O)c3cc(C4CC4)[nH]n3)CC2)cc1,100.1%
9,CC(C)CNC(=O)CN(Cc1ccc(F)cc1)S(C)(=O)=O,96.65%
10,Cc1nnsc1C(=O)N1CCCCC1c1cc2nc(C)c(C)c(O)n2n1 (stereo not given),136.2%
11,Cc1noc(C)c1CN1CCN(c2ccnc(-c3ccccc3)n2)CC1,94.83%
12,CC(NC(=O)NCCCc1n[nH]c(N)c1C#N)c1ccccc1 (stereo not given),11.96%
13,CC(C)N1CCc2ncn(C)c2C1C(=O)NCCN1CCCC1 (stereo not given),-5.495%
14,Cc1occc1C(=O)N1C[C@@H]2OCCN(c3ncccn3)[C@@H]2C1.O=C(O)C(F)(F)F,117.5%
15,Cc1ccc(Cl)c2ccc(NC(CO)CO)nc12,-18.64%
16,O=C(NCC(O)c1ccccc1C(F)(F)F)c1cccnc1 (stereo not given),-5.174%
17,CCN1CCN(C(=O)NCc2cccc(-c3cnn(C)c3)c2)CC1,-0.06636%
18,CS(=O)(=O)N1CCC2(CCN(Cc3nccs3)CC2)CC1.O=C(O)C(F)(F)F,12.17%
19,Cc1ccccc1C(=O)NCC(O)c1ccc(F)c(F)c1 (stereo not given),-57.78%
20,CN1CCc2c1nc1c(c2N)CCC1,94.13%
